Source: PubChem (Broad Institute)
The list is a sample of the results.
aSyn UTR act: Activators via SNCA 5'UTR binding, MLPCN. alpha-synuclein 5'UTR reporter, activators screen. activity score, % (tested at 7.5 µM), hits read low. 300,000 compounds, 7.1% hits. AID 1814, 2009; in the data active means activity score below about -60%
The depositor's hits bear a star.

SMILES | aSyn UTR act
C/C(=N\N1CCCCC1)c1c(O)[nH]c(=O)[nH]c1=O | 57.9
CN(C)c1ccc(-[n+]2c(-c3ccccc3)cc(-c3ccccc3)cc2-c2ccccc2)cc1 | 84.1
Cc1ccc(N2C(=O)NC(=O)/C(=C/c3cnn(-c4ccc(C)cc4)c3)C2=O)cc1 | -72.4*
CCC(=O)N1CC(=O)Nc2ccc(Br)cc2C1c1ccccc1 (stereo unspecified) | -70.5*
C[C@H]1O[C@@H](OC2CC[C@]3(C=O)[C@H]4CC[C@]5(C)[C@@H](C6=CC(=O)OC6)CC[C@]5(O)[C@@H]4CC[C@]3(O)C2)CC2OC(C)(C)OC21 (stereo partly specified) | 95.7
N#CSCC(=O)N1c2ccccc2CCc2ccccc21 | -84.0*
C/C=C(\C)C(=O)N[C@@H](c1ccccc1)[C@@H](O)C(=O)O[C@H]1C[C@@]2(O)[C@@H](OC(=O)c3ccccc3)C3[C@](C)(C(=O)[C@H](OC(C)=O)C(=C1C)C2(C)C)[C@H](O)C[C@H]1OC[C@@]31OC(C)=O (stereo partly specified) | 109.7
O=c1[nH]c(=S)[nH]c(O)c1N=Nc1ccc2c(c1)OCO2 | -73.9*
O=C(C1CC(c2ccccc2O)=NO1)N1CCC2(CC1)OCCO2 (stereo unspecified) | -68.3*
O=C(Nc1cccc(Cl)c1)c1c(O)c2c(n(Cc3ccco3)c1=O)CCCC2 | -87.4*
CC(Cc1ccccc1)NC(=O)NC(C)Cc1ccccc1 (stereo unspecified) | -133.8*
Cc1nc2ccccc2c(=O)n1-c1ccc(Br)cn1 | -176.1*
Fc1ccc(C(OCCN2CCN(CCCc3ccccc3)CC2)c2ccc(F)cc2)cc1 | 105.9
CC(=O)O[C@@]12CO[C@@H]1C[C@@H](O)[C@@]1(C)C(=O)[C@H](O)C3=C(C)[C@@H](OC(=O)[C@H](O)[C@@H](NC(=O)c4ccccc4)c4ccccc4)C[C@@](O)([C@@H](OC(=O)c4ccccc4)C12)C3(C)C (stereo partly specified) | 113.4
CN1C(=O)C(Cc2ccc(OCc3ccccc3)cc2)C(=O)N(C)C1=O | -105.1*
O=c1[nH]c(=S)[nH]c(O)c1N=Nc1ccc(OC(F)F)cc1 | -92.0*
CN1CCC(N(C)c2nc(-c3ccc([N+](=O)[O-])cc3)nc3ccccc23)CC1 | 75.1
CCN(CC)C(=O)c1ccc(NC(=O)Nc2ccccc2F)cc1 | 59.4
Cc1cccc(-n2c(O)c(/C=C3/C(c4ccccc4)=Nc4ccccc43)c(=O)[nH]c2=O)c1 | -174.0*
Cc1ccc(-c2cc(-c3ccc(C)cc3)[n+](-c3ccccc3)c(-c3ccc(C)cc3)c2)cc1 | 76.0
COc1cccc(OCc2cc(C(=O)N3C[C@H]4C[C@@H](C3)c3cccc(=O)n3C4)no2)c1 | -173.8*
CCCCCCn1c(=O)c(C(=O)Nc2ncccc2O)c(O)c2ccccc21 | 91.9
CCCCN=C[C@]12CCC(O)CC1(O)CCC1[C@@H]2CC[C@]2(C)[C@H](C3C=CC(=O)O3)CCC12O (stereo partly specified) | 96.0
CCC(C)c1ccc(N2C(=O)NC(=O)/C(=C/c3cccn3CCOc3ccc(C)cc3)C2=O)cc1 (stereo unspecified) | -65.0*
CN1CCc2nc(SCC(=O)OC(C)(C)C)c(C#N)cc2C1 | -280.8*
SMILES | aSyn UTR act
Cn1c(NN=O)nc2ccccc21 | 68.9
CC(C)(C)C(=O)c1cn(CC(=O)NCc2ccco2)c2ccccc12 | -142.5*
CCCCCn1c(=O)c(C(=O)NCc2ccncc2)c(O)c2ccccc21 | 65.3
O=[N+]([O-])c1ccccc1CNCCc1ccc(F)cc1 | -111.4*
CN1C(=O)NC(=O)C(C)(C2=CCCCC2)C1=O (stereo unspecified) | -71.3*
CN(C)C(=O)Oc1ccc(C(=O)c2ccccc2)cc1 | -68.1*
CC(=O)c1ccc(-c2ccccc2)cc1 | -80.9*
CC(Cc1ccccc1)NC(=O)c1ccc(N)cc1 (stereo unspecified) | -110.4*
O=c1c2ccccc2nc(Cc2ccccc2)n1-c1ccccc1 | -83.9*
N=C1c2ccccc2CN1CC(=O)c1ccccc1 | -186.1*
C=C1C(=O)O[C@@H]2C[C@@H](C)[C@H]3C=CC(=O)[C@]3(O)C[C@@H]12 | -116.6*
Cc1ccc(-c2cc(-c3ccccc3)cc(-c3ccccc3)[n+]2-c2ccccc2)cc1 | 84.5
Cc1ccc2cc3cc(C(=O)N4CCC5(CC4)OCCO5)oc3nc2c1 | -69.0*
C[C@H]1C[C@@H](C)C(=O)[C@@H]([C@H](O)CC2CC(=O)NC(=O)C2)C1 | 96.7
O=C(NC1(C(F)(F)F)Oc2ccc(Cl)cc2O1)N1CCC2(CC1)OCCO2 (stereo unspecified) | -72.7*
CC(=O)c1ccc(OC(=O)N(C)c2ccccc2)cc1 | -66.3*
Cc1ccc(N2C(=O)NC(=O)C3(Cc4ccccc4N4CCN(c5ccccc5)CC43)C2=O)cc1 (stereo unspecified) | -70.5*
